Data published in article PMC4336329 (PLoS ONE, 2015).
Out of some 310,000 compounds screened, about 14,000 (4.5%) showed an effect of 50% or more. Effects have a minus sign here. The sample holds strong results, similar compounds and a random draw of the others, so the mix is not that of the screen.

Biological target: human ether-à-go-go-related gene (hERG) potassium channel (human, UniProt Q12809)
Assay: primary screen, population patch clamp on CHO cells stably expressing hERG; higher = less effect of the substance
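Further: peak tail current of the secondary pulse compared with the same well before compound.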

Chain of human ether-à-go-go-related gene (hERG) potassium channel (Q12809 whole entry, looked up): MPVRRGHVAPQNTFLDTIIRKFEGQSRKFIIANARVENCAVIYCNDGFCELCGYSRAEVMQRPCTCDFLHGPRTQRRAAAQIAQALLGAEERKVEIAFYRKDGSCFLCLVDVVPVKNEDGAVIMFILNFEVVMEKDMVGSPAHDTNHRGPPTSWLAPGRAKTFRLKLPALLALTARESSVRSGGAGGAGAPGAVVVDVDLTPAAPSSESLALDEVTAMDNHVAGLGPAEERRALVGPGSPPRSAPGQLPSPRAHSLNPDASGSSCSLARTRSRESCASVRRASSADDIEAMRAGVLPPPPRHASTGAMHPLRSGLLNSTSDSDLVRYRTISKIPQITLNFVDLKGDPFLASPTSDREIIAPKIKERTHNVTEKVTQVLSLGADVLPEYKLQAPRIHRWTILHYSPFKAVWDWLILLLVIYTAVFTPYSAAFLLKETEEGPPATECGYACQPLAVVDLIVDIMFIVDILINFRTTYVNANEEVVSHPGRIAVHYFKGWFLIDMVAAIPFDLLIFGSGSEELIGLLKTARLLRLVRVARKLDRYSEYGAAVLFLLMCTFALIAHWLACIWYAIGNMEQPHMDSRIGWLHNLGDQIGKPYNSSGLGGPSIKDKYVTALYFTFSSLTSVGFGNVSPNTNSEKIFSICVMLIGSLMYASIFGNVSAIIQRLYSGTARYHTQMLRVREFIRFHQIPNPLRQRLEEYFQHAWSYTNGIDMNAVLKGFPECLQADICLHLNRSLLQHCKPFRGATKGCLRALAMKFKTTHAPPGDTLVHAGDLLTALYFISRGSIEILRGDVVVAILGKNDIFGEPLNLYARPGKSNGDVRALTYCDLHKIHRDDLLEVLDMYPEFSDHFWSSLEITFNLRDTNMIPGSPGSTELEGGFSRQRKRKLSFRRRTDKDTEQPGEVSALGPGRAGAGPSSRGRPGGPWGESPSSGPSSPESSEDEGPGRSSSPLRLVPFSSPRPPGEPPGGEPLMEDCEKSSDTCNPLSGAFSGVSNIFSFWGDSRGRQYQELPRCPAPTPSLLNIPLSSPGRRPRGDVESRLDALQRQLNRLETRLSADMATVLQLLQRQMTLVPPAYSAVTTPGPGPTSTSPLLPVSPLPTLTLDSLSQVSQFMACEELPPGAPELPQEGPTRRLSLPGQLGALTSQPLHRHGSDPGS

| SMILES | hERG current change (%, negative = inhibition) at 10uM [%] |
| --- | --- |
| O=C(C1CC1)N1N=C(c2ccc(Cl)cc2)CC1(O)C(F)(F)F (centres unmarked) | -0.113 |
| Cn1cc(CN2CCC(n3nccc3NC(=O)CCCc3ccccc3)CC2)cn1 | 5.95 |
| COc1ccc(OC)c(/C=C/C(=O)OCC(=O)Nc2ccc3c(c2)OCCO3)c1 | 15.9 |
| Cc1ccc(C(C)C)c(OCC(=O)Nc2ccc3c(c2)nc(CN2CCCC2)n3C)c1 | -76.2 |
| Cc1ccc(CN2CCN(Cc3nc4ccccc4nc3C)CC2CCO)cc1 (centres unmarked) | -69.7 |
| CCOC(=O)C1=NN(c2ccc(Cl)cc2)C(c2ccccc2)CC1=O (centres unmarked) | -5.12 |
| CC(C)(C)OC(=O)N1CCC(Cc2cc(-c3ccccc3)no2)(C(=O)O)CC1 | 12.1 |
| O=C(Nc1ccc(Cl)cc1)[C@@H]1[C@@H]2C(=O)N(c3cccc(F)c3)C(=O)[C@@H]2[C@H]2C=CC=NN21 | -9.36 |
| Oc1ccccc1N1CCN(c2ncnc3scc(-c4ccccc4)c23)CC1 | 4.04 |
| O=C1CN(C(=O)COC(=O)Cc2ccsc2)c2ccccc2N1 | -4.05 |
| Br.Cc1ccc(C(=O)C(c2ccccc2)N2Cc3ccccc3C2=N)cc1 (centres unmarked) | -60.3 |
| O=C(O)Cc1csc(-c2cccc(F)c2)n1 | 19.1 |
| O=C(C1CC(=O)N(c2ccc(F)cc2)C1)N1CCCCC1 (centres unmarked) | -0.378 |
| c1ccc(Cn2c(NCc3ccco3)nc3ccccc32)cc1 | -51 |
| CCc1ccc(-c2cc3c(=O)n(CC(=O)NCCCN4CCN(Cc5ccccc5)CC4)nc(C)n3n2)cc1 | -22.7 |
| CCc1cc2cc3c(cc2nc1SCC(=O)N1CCN(C(=O)c2ccco2)CC1)OCO3 | -28.7 |
| O=C1CN(C(=O)c2ccccc2Br)C(c2ccc(F)cc2)c2cc(F)ccc2N1 (centres unmarked) | -61.6 |
| C/C(CC(=O)N(C(C)C)C(C)C)=N\NC(=O)COc1ccc(Cl)cc1Cl | -22.6 |
| CCCn1nnnc1NCc1ccc(N(C)C)cc1 | 1.95 |
| O=C(Cn1c(C(=O)NCC2CCCO2)cc2sccc21)c1ccccc1 (centres unmarked) | -3.47 |
| O=C(CCc1nnc(-c2ccc3c(c2)OCO3)o1)N1CCC(c2ccc(F)cc2)C1 (centres unmarked) | -56 |
| COc1ccc(OCC(=O)N/N=C2\CCCCc3ccccc32)cc1 | -12.3 |
| O=c1nc(SCc2cccc(C(F)(F)F)c2)nc2ccccn12 | -37 |

| SMILES | hERG current change (%, negative = inhibition) at 10uM [%] |
| --- | --- |
| COCC1CCCN(Cc2cn(Cc3ccccc3)nc2-c2cc3ccccc3o2)C1 (centres unmarked) | -72.8 |
| Cc1ccc(S(=O)(=O)NC(C(=O)Oc2cc3oc(=O)cc(C)c3cc2Cl)C(C)C)cc1 (centres unmarked) | -34.3 |
| COc1ccc(S(=O)(=O)N2CCCCCC2)cc1NC(=O)CN1C(=O)NC(C)(c2ccccc2)C1=O (centres unmarked) | -31.4 |
| CCOC(=O)c1cn(CC)c2ccc(S(=O)(=O)N3CC(C)CC(C)C3)cc2c1=O (centres unmarked) | -21.7 |
| O=C(CCN1C(=O)/C(=C/c2ccccc2F)SC1=S)NC1C=CS(=O)(=O)C1 (centres unmarked) | 15.3 |
| CCOc1cc(/C=N/NC(=O)c2ccc(O)cc2)ccc1Oc1nc(Cl)ncc1F | -7.77 |
| NC(=O)C1CCN(C(=O)c2cc3c(s2)CCCCC3)CC1 | -6.51 |
| COc1ccc(CN2CCCCC2c2cccnc2)cc1C (centres unmarked) | 0.438 |
| Cc1cccc(-c2onc3ccc(C(=O)/C=C/N(C)C)cc23)c1 | -42 |
| CC(=O)N1CCN(S(=O)(=O)c2cccc(C(=O)NCCC3=CCCCC3)c2)CC1 | -8.54 |
| COc1cc(C(=O)OCC(=O)N2CCCCC2C)ccc1OCc1c(C)noc1C (centres unmarked) | 6.3 |
| Cc1ccc(NC(=S)N(CCCN2CCOCC2)Cc2ccco2)cc1C | -31.9 |
| CCOC(=O)CC1(c2ccc(OC)c(OC)c2)C(=O)c2ccccc2C1=O | -1.97 |
| Brc1ccc(OCc2nc(-c3ccccn3)n[nH]2)cc1 | -3.04 |
| O=C(C1CCN(C2CCN(C/C(Cl)=C/c3ccccc3)CC2)CC1)N1CCOCC1 | -64.1 |
| O=C(O)C#Cc1cccc2ccccc12 | 29.8 |
| CC(C)(C)CC(=O)Nc1nn[nH]n1 | 24.3 |
| CCCn1c(CN2CCN(c3cccc(Cl)c3)CC2)nc2c1c(=O)n(C)c(=O)n2C | -63.6 |
| CCOc1ccc(Br)cc1C1C(C(=O)OC)=C(N)Oc2cc(N(C)C)ccc21 (centres unmarked) | 21.4 |
| CCN(CC)S(=O)(=O)c1ccc(C)c(NC(=O)CN2CCN(Cc3ccccc3)CC2)c1.Cl | -69.1 |
| Cc1ccsc1C(=O)C1CCCN(Cc2ccccc2O)C1 (centres unmarked) | -48.1 |
| Cc1ccc(S(=O)(=O)N2CCN(C(=O)CN3CCCC3)C2)cc1 | -6.28 |
| CC(=O)N1CCN(C(=O)CCc2nc3sc4c(c3c(=O)[nH]2)CCCC4)CC1 | 5.61 |

| SMILES | hERG current change (%, negative = inhibition) at 10uM [%] |
| --- | --- |
| COc1ccccc1CNC(=O)CC(C)c1ccccc1 (centres unmarked) | 4.63 |
| CCOC(=O)C1CCN(C(=O)c2ccc3c(c2)OCO3)CC1 | -5.29 |
| Cc1ccc(CNC(=O)c2cc(S(=O)(=O)N3CCOCC3)cn2C)cc1 | -12.5 |
| CC1CCN(CC(O)COc2cccc(F)c2)CC1 (centres unmarked) | -24.8 |
| O=C(Cc1cccs1)N1CCC(c2nc3c(nnn3Cc3ccccc3)c(=O)[nH]2)CC1 | -56 |
| O=C(NCc1ccccc1)C(c1ccco1)N(C(=O)c1cnccn1)c1ccc(F)cc1 (centres unmarked) | 10.5 |
| CCOc1ccc(OCCC(=O)OC(C)C(=O)Nc2ccc(C(C)=O)cc2)cc1 (centres unmarked) | 8.72 |
| CCOc1[nH]n(-c2ccc(Cl)cc2)c(=O)c1C=NCc1cccnc1 | -42.1 |
| COc1cc(C(C)=O)ccc1OC(=O)c1cc2cccc(OC)c2oc1=O | 2.53 |
| O=C(COC(=O)c1ccccc1C(=O)c1ccc(Cl)cc1)NCC1CCCO1 (centres unmarked) | 1.96 |
| Cc1nn(C)cc1CN(C)C(=O)c1ccc(OC2CCN(Cc3ccccn3)CC2)cc1 | 8.65 |
| C=CCOc1ccccc1CN1CCC(n2nccc2NC(=O)C2CCOC2)CC1 (centres unmarked) | -21.5 |
| CC(C)(CO)NCc1cc(Br)ccc1OCc1ccccc1.Cl | -35.5 |
| CCN(CC)C(=O)COc1ccc(-c2nnc(N3CCCCC3)c3ccccc23)cc1 | -25.4 |
| Cc1ccc(NC(=S)N(Cc2cccs2)Cc2cc3cccc(C)c3[nH]c2=O)cc1 | -9.88 |
| Cc1cccc(N2CCN(CC(O)COc3ccccc3Cl)CC2)c1 (centres unmarked) | -56 |
| COc1cc2c(cc1OC)C(COc1ccc(F)cc1)NCC2 (centres unmarked) | -26.8 |
| CCc1ccc(CN2CCN(C(=O)c3ccco3)CC2)cc1.O=C(O)C(=O)O | -23.8 |
| O=C(CCc1nnc2n(Cc3ccc(Cl)cc3)c(=O)c3ccccc3n12)NCCN1CCCC1 | -75.8 |
| CC[n+]1c(/C=C2/C=C(C)CC(C)C2)sc2ccccc21.[I-] (centres unmarked) | -3.25 |
| O=C(NCC1CCCO1)c1ccc(S(=O)(=O)N2CCC(c3nc4ccc(Cl)cc4[nH]3)CC2)cc1 (centres unmarked) | -18 |
| COC1CCCN(Cc2c(C(=O)N3CCc4ccccc4C3)nc3ccc(Cl)cn23)C1 (centres unmarked) | -35.9 |
| CNCc1ccccc1Sc1ccc(OC)c(OC)c1.O=C(O)/C=C\C(=O)O | -18.3 |

| SMILES | hERG current change (%, negative = inhibition) at 10uM [%] |
| --- | --- |
| COc1cccc(C(=O)OCCN2C(=O)c3ccccc3C2=O)c1OC | 4.5 |
| COCCN(C(=O)COC(=O)c1nc(Cl)ccc1Cl)c1c(N)n(Cc2ccccc2)c(=O)[nH]c1=O | 20.3 |
| Cc1ccc(Oc2ccc(/C=N/O)cn2)cc1 | -1.45 |
| CC1CCCCC1NC(=O)COn1nnc2ccc(Cl)cc21 (centres unmarked) | -14.3 |
| CN(C)C(=O)c1nc2ccc(Cl)cn2c1CN1CCCC(OCc2ccccc2)C1 (centres unmarked) | -36.2 |
| O=C(Cc1cccs1)Nc1nc(-c2ccc(F)c(F)c2)cs1 | 19 |
| Cc1ccccc1C(=O)Nc1ccc(Cl)cn1 | 6 |
| Cc1ccc2c(C)c(C(=O)N(Cc3ccncc3)CC3CCCO3)oc2c1C (centres unmarked) | -51.9 |
| COc1cccc(-c2nn(-c3ccccc3)cc2CN(C)C(C)c2ccncn2)c1 (centres unmarked) | -15.6 |
| Cc1csc2c(N3CCN(C(=O)Nc4ccc(OC(F)(F)F)cc4)CC3)ncnc12 | -32.9 |
| O=C(Cn1nnc(-c2ccccc2)n1)N1CCN(S(=O)(=O)c2ccc(Cl)cc2)CC1 | 3.96 |
| COc1ccc(N2CCN(C(=O)c3ccc(F)cc3)CC2)c([N+](=O)[O-])c1 | -70.1 |
| O=C(CSc1ccc2nnc(-c3cccs3)n2n1)N1CCCC1 | -43.4 |
| Cn1cc(S(=O)(=O)N2CCOCC2)cc1C(=O)Nc1cccc(Cl)c1 | -10.4 |
| c1ccc(-n2nnnc2Oc2ccc(-n3ccnc3)cc2)cc1 | -54 |
| CC(C)CN(C(=O)COC(=O)C(C)N1C(=O)c2ccccc2C1=O)c1c(N)n(Cc2ccccc2)c(=O)[nH]c1=O (centres unmarked) | -7.78 |
| O=C(CN1C(=O)NC2(CCCCCC2)C1=O)NCCc1ccc(F)cc1 | -13 |
| COc1ccc(NC(=S)NC(C)C(c2ccccc2)N2CCOCC2)cc1 (centres unmarked) | 7.52 |
| COc1ccc(-c2c(-c3ccc(OCC(=O)NN)cc3O)n[nH]c2C(F)(F)F)cc1 | -5.25 |
| O=C(c1ccc(CN2CCc3ccccc3C2)cc1)N1CCN(c2ccc(F)cc2)CC1 | -68.6 |
